In the library only some 8.3% were active in any assay of this set; here they are far more common.
Giardia kill – Small Molecules that selectively kill Giardia lamblia: qHTS; AID 540267, 2011; actives 0.15% (n = 340,000); Giardia lamblia trophozoite viability; activity change, % at 7.66 µM, hits read low; in the data active means activity change below about -80%; inconclusive means between about -30% and that limit;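 further: parasites exposed to compound for two days anaerobically before the ATP read; on the % scale 0 is the no-effect control and ±100 the full control effect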
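Viability, read as ATP luminescence: trophozoites at 100 cells/well, compound added, 48 hrs anaerobic at 37 deg C, then 15-30 min room-temperature development before reading.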
Chronic BCR inh – qHTS Assay to Find Inhibitors of Chronic Active B-Cell Receptor Signaling; ABC-DLBCL IkBa-CBG/CBR reporter, luminescence ratio, 4 h; Potency, µM (series often up to 46.1 µM), inactives show at the top dose activity change, negative = inhibition, hits mostly inhibitors; actives 0.05% (n = 340,000); AID 493014, 2011; active means well fitted inhibition curve with a large enough effect in the signal ratio, with a control signal flat, not every such curve was filed as active; inconclusive means small, poorly fitted or top-dose-only effect, or effect the other way, or a change in a side signal; the % refers to the signal ratio;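 further: potency means the concentration at half of the fitted maximal effect; plate controls were basal doxycycline-induced cells for no effect and cells given 10 µM MG132 for full effect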
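TMD8 human ABC-DLBCL cells with doxycycline-inducible IκBα–green luciferase fusion and unfused red luciferase, in 0.5% FBS medium; compounds up to 46 uM, 4 h at 37C. Green/red luminescence ratio, filter-overlap corrected, fitted to concentration-response curves.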
SW480 rereplic – A quantitative high throughput screen for small molecules that induce DNA re-replication in SW480 colon adenocarcinoma cells | Potency, µM (top dose mostly 46.1 µM), for inactives: at the highest dose re-replication activation, usual class: activators | actives 1.8% (n = 340,000) | SW480 DNA re-replication, Hoechst DNA content imaging, 48 h; further: potency means the concentration at half of the fitted maximal effect; % of control where 0% means no effect; nearly all actives have a fitted effect of over 55% in size
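Image-based DNA-content assay: after two days of treatment, nuclei were labelled with the DNA dye Hoechst and imaged, and hits were compounds raising the count of nuclei showing high fluorescence intensity.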
MCF10A rereplic – A quantitative high throughput screen for small molecules that induce DNA re-replication in MCF 10a normal breast cells; MCF 10A DNA re-replication, Hoechst nuclear intensity, 48 h; actives 2.9% (n = 350,000); AID 624296, 2012; Potency, µM (titrated, usually from 46.1 µM), for the others: at the highest dose activity, positive = re-replication, actives largely listed as activators; further: potency means the concentration at half of the fitted maximal effect; % of control where 0% means no effect; nearly all actives have a fitted effect of over 50% in size
RORg inh – qHTS for inhibitors of ROR gamma transcriptional activity; Potency, µM (series often up to 53.6 µM), for the others: at the top dose activity change, negative = inhibition, hits mostly inhibitors; actives 5.4% (n = 310,000); Nuclear receptor ROR-gamma (Mus musculus), P51450; Drosophila S2 Gal4-RORgamma UAS-luciferase reporter, 20 h; further: potency means the concentration at half of the fitted maximal effect; on the % scale 0 is the no-effect control and ±100 the full control effect; nearly all actives have a fitted effect of over 60% in size
Target sequence (P51450 whole entry, looked up, the tested form may be a part): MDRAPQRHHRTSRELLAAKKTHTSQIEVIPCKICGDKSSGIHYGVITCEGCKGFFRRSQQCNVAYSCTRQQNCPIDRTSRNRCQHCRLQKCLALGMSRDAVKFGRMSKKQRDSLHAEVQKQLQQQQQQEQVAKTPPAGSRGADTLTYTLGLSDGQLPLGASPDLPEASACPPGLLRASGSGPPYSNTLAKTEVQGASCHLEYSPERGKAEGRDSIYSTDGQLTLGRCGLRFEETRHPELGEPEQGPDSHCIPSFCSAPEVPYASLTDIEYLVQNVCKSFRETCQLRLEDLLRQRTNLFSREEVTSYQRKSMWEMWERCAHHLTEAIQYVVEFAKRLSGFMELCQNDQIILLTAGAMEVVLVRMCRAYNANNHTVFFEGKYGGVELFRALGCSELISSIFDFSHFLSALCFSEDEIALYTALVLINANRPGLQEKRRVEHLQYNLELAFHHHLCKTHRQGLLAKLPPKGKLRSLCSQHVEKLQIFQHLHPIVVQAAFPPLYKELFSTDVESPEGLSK
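Stable Schneider cell line, Gal4 DNA-binding domain fused to ROR gamma, UAS-luciferase. Cmpd 1 hr RT → CuSO4 700 uM final → 20 hr RT → luciferase reagent 10 min → luminescence.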
Gal4-VP16 FLuc – VP16 counterscreen qHTS for inhibitors of ROR gamma transcriptional activity. Drosophila S2 Gal4-VP16 UAS-luciferase, luminescence, 20 h. Potency, µM (doses to about 53.6 µM), without a hit: at the top dose activity, negative = inhibition, usual class: inhibitors. actives 3.5% (n = 310,000). AID 2546, 2010;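 further: Gal4-VP16 expression switched on by copper sulfate through the metallothionein promoter; potency means the concentration at half of the fitted maximal effect; on the % scale 0 is the no-effect control and ±100 the full control effect; nearly all actives have a fitted effect of over 50% in size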
The depositor's hits bear a star; u = inconclusive; x = not tested or not shown; [ ] = another dose, or the depositor's remark. Unless noted, the call rests on the fitted dose curve; in most records, active means well fitted curve in the direction sought with a large enough effect; inconclusive means small, poorly fitted or top-dose-only effect, or another doubt; inactive means no such curve, though single readings can be large; an effect the other way counts as inactive or inconclusive.

SMILES	Giardia kill	Chronic BCR inh	SW480 rereplic	MCF10A rereplic	RORg inh	Gal4-VP16 FLuc
C/C(=N\NC(=O)c1ccc(O)cc1)c1ccc(N2CCOCC2)cc1	22	u	-6%	4%	1.8µM*	u
CCN(c1ccccc1)S(=O)(=O)c1cccc(C(=O)N(C)CCOc2ccccc2)c1	3	17%	2%	-1%	x	x
CCOc1ncccc1C(=O)N1CCCSC1=Nc1ccc(C(C)=O)cc1	6	-21%	8%	0.92µM*	1%	0%
CN1CCN(C(=O)CCN2C(=O)/C(=C/c3cccc(Br)c3)SC2=S)CC1	-4	-15%	u	15µM*	16µM*	-14%
Nc1nnc(CCS(=O)(=O)c2ccc(Br)cc2)s1	13	-1%	-10%	-1%	10%	2%
Cn1c(/C=C/c2ccc(Cl)cc2Cl)c([N+](=O)[O-])c(=O)n(C)c1=O	-2	-2%	9.2µM*	2.9µM*	11µM*	u
Cc1ccc(C(=O)NC(=S)Nc2ccc(CN3CCOCC3)cc2)cc1	9	-7%	2%	-1%	14µM*	u
Cc1ccc(S(=O)(=O)CC(=O)c2ccccc2[N+](=O)[O-])cc1	-30	4%	5%	12%	0%	9%
Cc1ccc(Sc2c(O)c3ccccc3n(C)c2=O)cc1	0	1%	-270%	-1%	-4%	-2%
COc1cccc(CN(C)C(=O)c2cc(COc3c(F)cccc3F)on2)c1	-16	0%	-4%	-7%	17%	-18%
CCN(CC)c1ccc(C(=C2C=CC(=[N+](CC)Cc3cccc(S(=O)(=O)[O-])c3)C=C2)c2ccc(N(CC)Cc3cccc(S(=O)(=O)O)c3)cc2)cc1	x	x	x	x	-16%	11µM*
S=C(NCCc1ccccn1)NC1CCCCC1	5	-9%	-3%	0%	13µM*	-90%
S=C(Nc1ccccn1)NC1CCCC1	-11	-10%	4%	11%	-27%	-8%
CC1=C(C(=O)Nc2ccccc2C(=O)N2CCC(C)CC2)SCCO1	10	1%	u	-1%	-14%	-2%
Cc1ccc(C)c(N(CC(=O)Nc2ccc(-c3nc4ccc(C)cc4s3)cc2)S(C)(=O)=O)c1	29	12%	u	u	u	-24%
COc1ccc(-c2cc(C(=O)Nc3cc(C)nn3-c3ccccc3)no2)cc1	4	u	5%	4%	-1%	0%
NC(=S)N/N=C/c1c[nH]c2ccccc12	8	-16%	-5%	-2%	2.5µM*	u
CC(=O)Nc1cccc(Oc2nc(-c3ccccn3)nc3ccccc23)c1	0	u	66%	u	5.6µM*	u
Cc1ccc(O)c(-c2cc(-c3cccc(F)c3)n[nH]2)c1	-27	u	u	26µM*	u	u
O=C1CC(NS(=O)(=O)c2cc(F)ccc2F)CN1c1ccc2c(c1)OCCO2 (centres undefined)	6	-12%	-2%	1%	x	x
Cc1cccc(-n2cc[nH]c2=S)c1C	-11	-9%	-2%	-3%	-171%	u
CCCCCCCCCCCCN1[C@@H](CC(=O)O)c2cc(C(F)(F)F)ccc2S1(=O)=O	1	x	23%	16µM*	x	x
Cc1cccc(C2c3[nH]c4ccccc4c3CCN2C(=O)c2cc(CC(C)C)nc(C)n2)n1 (centres undefined)	1	u	-2%	-12%	36%	-1%
CCN(CC)CCn1c2ccccc2c2n[nH]c(=S)nc21	10	4%	3%	-15%	x	x
Cc1cc(O)c(-c2cc(O)c(C)cc2O)cc1O	6	u	18%	-3%	7.1µM*	u
SMILES	Giardia kill	Chronic BCR inh	SW480 rereplic	MCF10A rereplic	RORg inh	Gal4-VP16 FLuc
Cc1ccc(NC(=O)CCCn2c(=S)[nH]c3ccsc3c2=O)cc1C	-4	6%	-14%	u	13µM*	u
Cc1ccccc1OCC(=O)N/N=C/c1cccn1C	18	-8%	-3%[9.22 µM]	u	8.9µM*	0%
O=c1[nH]c(/C(Cl)=C/c2c(F)cccc2Cl)nc2cc(Cl)ccc12	-4	3%	-1%	u	u	-32%
COc1cc(O)c(C(CC(=O)N2CCCCC2)c2ccc(N(C)C)cc2)c(OC)c1 (centres undefined)	18	-11%	-12%	25%	1µM*	6%
Cc1ccc(NCC(=O)N/N=C/c2ccc(C(=O)O)cc2)cc1	22	-10%	2%	2%	-6%	-13%
O=C(NCc1ccco1)c1ccc(Cn2cc([N+](=O)[O-])cn2)o1	-10	u	-2%	-10%	18%	12%
O=C(O)c1ccc(NC2=C/C(=N/S(=O)(=O)c3ccccc3)c3ccccc3C2=O)cc1	-4	u	3.3µM*	u	11µM*	7.9µM*
Cc1ccc(NC(=O)C(=O)NCCc2c[nH]c3ccccc23)c(C)c1	-16	12%	8%	-1%	-3%	-3%
O=[N+]([O-])c1ccccc1/C=N/n1c(-c2ccccc2)n[nH]c1=S	-2	6%	4%	5%	u	u
Cc1ccc(CN=C(N)Nc2nc(C)cc(C)n2)cc1	13	u	15µM*	u	1%	-2%
CN(CCCNC(=O)C1CCN(S(=O)(=O)c2cccc3nsnc23)CC1)Cc1ccccc1	-7	1%	5%	-9%	-11%	-3%
COC(=O)c1cccc(NC(=O)c2onc3c2CCCC3)c1	-12	u	-4%	12%	7.1µM*	u
Cc1ccc(Cl)cc1NC(=O)CCS(=O)(=O)c1cccc2nonc12	0	1%	-30%	-1%	34%	2%
COc1cc(NC(=S)Nc2ccc(Br)cc2Cl)c(OC)cc1Cl	1	-2%	-5%	20%	u	u
COCCCN=C1NN=C(c2cc(C)n(Cc3ccco3)c2C)CS1	7	u	5.8µM*	u	u	u
